DAX1 inh-1: inhibitors of human orphan nuclear receptor DAX1 (NR0B1); AID 504766; 340,000 tested, 0.99% active; HEK293 Gal4-DAX1 luciferase reporter, luminescence; inhibition, % at 6.75 µM; P51843;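 active means inhibition above the mean over all tested compounds plus 3 SD, cut at about 4.2% in these data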;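 further: inhibition shows as a rise in luminescence from relieved DAX1 repression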
ssDAF12 agonist: activators of S. stercoralis DAF-12 nuclear receptor; HEK293 ssDAF-12/GRIP1 lit1-tk-luc reporter, luminescence; % of 3 µM dafachronic acid response; activation, % at 6.8 µM; 370,000 tested, 1% active; AID 652126;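 active means activation above the mean over all tested compounds plus 3 SD, cut at about 0.9% in these data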
AHR act: activators of human aryl hydrocarbon receptor; AHR-responsive luciferase reporter cells, luminescence; P35869; activation, % at 5 µM; AID 2796; 320,000 tested, 2.5% active; in the data active means activation above about 47%
Target sequence (P35869 whole entry, looked up): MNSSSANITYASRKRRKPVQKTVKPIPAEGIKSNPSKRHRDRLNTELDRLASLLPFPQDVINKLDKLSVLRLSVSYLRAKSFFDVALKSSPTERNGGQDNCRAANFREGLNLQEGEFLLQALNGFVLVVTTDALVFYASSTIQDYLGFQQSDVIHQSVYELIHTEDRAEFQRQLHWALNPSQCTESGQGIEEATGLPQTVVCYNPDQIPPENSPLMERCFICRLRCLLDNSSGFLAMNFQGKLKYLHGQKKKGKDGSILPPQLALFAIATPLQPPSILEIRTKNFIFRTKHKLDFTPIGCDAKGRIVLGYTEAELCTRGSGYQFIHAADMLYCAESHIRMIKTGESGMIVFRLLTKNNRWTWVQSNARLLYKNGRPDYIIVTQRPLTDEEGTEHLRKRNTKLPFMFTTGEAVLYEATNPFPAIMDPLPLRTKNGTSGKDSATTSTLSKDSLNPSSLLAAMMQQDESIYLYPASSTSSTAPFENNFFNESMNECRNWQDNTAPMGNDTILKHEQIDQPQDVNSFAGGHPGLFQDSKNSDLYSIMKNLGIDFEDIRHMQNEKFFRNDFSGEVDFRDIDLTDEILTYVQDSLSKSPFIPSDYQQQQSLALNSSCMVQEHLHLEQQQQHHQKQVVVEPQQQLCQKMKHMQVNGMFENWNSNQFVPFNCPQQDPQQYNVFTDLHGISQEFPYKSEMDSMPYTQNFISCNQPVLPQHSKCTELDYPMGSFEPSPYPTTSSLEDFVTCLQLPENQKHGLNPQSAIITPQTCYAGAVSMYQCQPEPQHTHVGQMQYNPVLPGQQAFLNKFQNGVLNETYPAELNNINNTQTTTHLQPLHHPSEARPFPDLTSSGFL
hgDAF12 agonist: agonists of H. glycines DAF-12 nuclear receptor; activation, % at 6.8 µM; HEK293 GAL4-hgDAF12 UAS-luciferase reporter, agonist luminescence; normalized to butyrate control; AID 687014; 370,000 tested, 1.8% active;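 active means activation above a cutoff set at the mean of all screened compounds plus 3 SD, cut at about 10% in these data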
hcDAF12 agonist: H. contortus DAF-12 activation, primary screen; HEK293 hcDAF-12 lit1-tk-luc reporter, luminescence; 0% DMSO, 100% Δ7-dafachronic acid; activation, % at 6.8 µM; 370,000 tested, 1.4% active; AID 652067;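 active means activation above the mean of all tested compounds plus 3 SD, cut at about 5.5% in these data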
DAX1 inh-2: inhibitors of DAX1 repression of SF-1 activated StAR promoter. inhibition, % at 6.8 µM. HEK293T StAR-luciferase reporter, SF-1/DAX-1 repression relief. 370,000 tested, 1.1% active;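 active means inhibition above the mean over all tested compounds plus 3 SD, cut at about 3.6% in these data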;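 further: higher inhibition means more luminescence from relief of DAX-1 repression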
DAX1 inh confirm: NR0B1 (human) inhibition, confirmation; shares compounds with DAX1 inh-2; HEK293T StAR-promoter luciferase reporter, SF-1/DAX-1 repression; inhibition, % at 6.8 µM; 2,400 tested, 87% active; AID 652134;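 active means inhibition above the average of every tested compound plus 3 SD, cut at about 3.8% in these data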;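 further: active compounds raise luminescence by relieving repression of the StAR reporter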
SF1 mutant ctr: counter-screen for DAX1 inhibitors: nonselective inhibitors with SF-1 AF2 mutant; shares compounds with DAX1 inh-2; HEK293 StAR-luciferase, luminescence; inhibition, % at 6.8 µM; 2,400 tested, 78% active; AID 652136;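 active means inhibition above the mean of all tested compounds plus 3 SD, cut at about 3% in these data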
LXRb hcDAF ctr: LXR-beta agonism as hcDAF-12 counter-screen. HEK293 Gal4-LXR tk-luc reporter, luminescence, 24 h; normalized: DMSO 0%, positive control 100%. shares compounds with hcDAF12 agonist. activation, % at 6.8 µM. 3,400 tested, under 10 active;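 active means mean percent activation of the reporter above a cutoff set as the average over tested compounds plus their standard deviation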
hcDAF12 conf: hcDAF-12 agonism, confirmation assay. shares compounds with hcDAF12 agonist. HEK293 hcDAF-12 lit1-tk-luc reporter, luminescence; % of Δ7-dafachronic acid response. activation, % at 6.8 µM. 3,400 tested, 61% active. AID 743032;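 active means mean activation across triplicate tests above the threshold derived from the earlier primary screen, cut at about 5.5% in these data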
hgDAF12 conf: hgDAF-12 agonism, confirmation assay; shares compounds with hgDAF12 agonist; HEK293 GAL4-hgDAF12 luciferase reporter, agonist mode; percent of butyrate response; activation, % at 6.8 µM; 3,300 tested, 80% active; AID 743050;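 active means mean activation over triplicate wells above the hit cutoff derived from the earlier primary screen, cut at about 11% in these data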
LXRb DAF12 ctr: activates human LXR-beta, counter-screen for DAF-12 agonists. shares compounds with hgDAF12 agonist. HEK293 Gal4-LXR luciferase reporter, 24 h. activation, % at 6.8 µM. 3,300 tested, under 10 active;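 active means mean activation of the triplicate above a set limit carried over from the primary screen, none filed active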
A number is an active result; - = inactive; . = not tested or not shown. Only some compounds are listed: those with a hit (about 5.7% of all), similar ones and a draw of the others.

SMILES	DAX1 inh-1	ssDAF12 agonist	AHR act	hgDAF12 agonist	hcDAF12 agonist	DAX1 inh-2	DAX1 inh confirm	SF1 mutant ctr	hgDAF12 conf	LXRb DAF12 ctr	others
O=C(c1ccc2nc(N3CCOCC3)sc2c1)N1CCN(C(=O)c2ccco2)CC1	-	-	-	-	-	-	.	.	.	.
O=[N+]([O-])c1cccc(COc2ccc(CN3CCOCC3)cc2)c1	-	1.4	.	20	7.8	7.2	9.8	5.5	16	-	LXRb hcDAF ctr=-;hcDAF12 conf=6.6
Cc1cc(=O)oc2cc(OC(C)C(=O)NCC3CCCO3)ccc12 (configuration not stated)	-	-	-	-	-	-	.	.	.	.
O=C(Nc1ccc2oc(-c3ccccc3F)nc2c1)c1ncn[nH]1	-	-	-	19	6.4	5.0	9.3	5.3	19	-
CCC(C)Nc1nc(CN2CCOCC2)nc2sc3c(c12)CCC3 (configuration not stated)	-	-	-	-	-	-	.	.	.	.
O=C(Nc1nc2ccccc2s1)NC1CCCCC1	7.1	-	-	18	6.1	6.1	10	6.0	19	-
CC(=O)N1CCN(c2nnc(-c3ccccc3)c3ccccc23)CC1	-	-	-	-	-	-	.	.	.	.
O=C(NC1CCCCC1)c1ccc(-c2ccccc2[N+](=O)[O-])o1	-	1.1	59	15	7.9	9.3	8.9	5.5	14	-	LXRb hcDAF ctr=-;hcDAF12 conf=7.3
OCc1cn(-c2ccccc2)nc1-c1cc2ccccc2o1	4.7	1.1	-	14	-	5.8	15	12	15	-
Cc1ccc2[nH]c(=O)c(CN(C(=O)c3cccc([N+](=O)[O-])c3)C(C)C)cc2c1	-	-	-	-	-	-	.	.	.	.
Cc1ccc2nc(C)/c(=N\O)c(C)nc2c1	-	-	-	15	10.0	5.3	5.3	3.2	-	-	LXRb hcDAF ctr=-;hcDAF12 conf=-
O=C(N=c1nc2ccccn2s1)c1ccccc1	-	1.1	-	22	11	5.2	11	-	-	-	LXRb hcDAF ctr=-;hcDAF12 conf=13
Cc1ccc(Sc2ccc(S(=O)(=O)Nc3ccc(C(=O)O)cc3)cc2)cc1C	-	-	-	-	-	-	.	.	.	.
COc1ccc(-c2cn3nc(SCC(=O)NCC4CCCO4)ccc3n2)cc1 (configuration not stated)	-	-	-	14	-	13	8.5	4.0	15	-
Cc1cc(C(=O)N/N=C/c2sccc2C)no1	-	-	-	-	-	-	.	.	.	.
CCCCC(=O)Nc1ccc2oc(-c3cccnc3)nc2c1	-	-	-	-	-	-	.	.	.	.
CCn1c(C)cc(C(=O)COC(=O)c2cccnc2SC)c1C	7.9	-	-	15	-	5.9	6.1	4.4	14	-
Fc1cccc(Cc2c(-c3ccc(Cl)cc3)nc3ccc(Br)cn23)c1	.	-	.	18	-	4.7	-	-	-	-
O=C(O)c1ccc2c(c1)C(=O)N(CCC1=CCCCC1)C2=O	-	-	-	-	-	-	.	.	.	.
COC(=O)Nc1nc2ccc(SC(C)C)cc2[nH]1	-	-	-	-	-	-	.	.	.	.
O=C(CC1SC(N2CCCC2)=NC1=O)Nc1ccc(C(=O)Nc2ncccc2O)cc1 (configuration not stated)	-	-	-	38	-	25	40	22	43	-
O=C(CC(=O)c1ccccn1)c1ccccc1	-	-	.	14	-	6.0	8.6	5.2	16	-
COc1ccc(OCCSc2nnc(C(C)NC(=O)c3ccccc3F)n2C)cc1 (configuration not stated)	-	-	-	-	-	-	.	.	.	.
COc1ccc(-c2nc(CN3CCC(C(=O)N4CCOCC4)CC3)c(C)o2)cc1OC	-	-	-	-	-	-	.	.	.	.
O=C1/C(=C/c2ccc([N+](=O)[O-])cc2)C=C(c2ccccc2)N1c1ccccc1	-	-	-	-	-	-	.	.	.	.
SMILES	DAX1 inh-1	ssDAF12 agonist	AHR act	hgDAF12 agonist	hcDAF12 agonist	DAX1 inh-2	DAX1 inh confirm	SF1 mutant ctr	hgDAF12 conf	LXRb DAF12 ctr	others
COc1ccc(N(C(=O)c2cnccn2)C(C(=O)NC2CCCCC2)c2cc(OC)c(OC)c(OC)c2)cc1 (configuration not stated)	-	-	-	-	-	-	.	.	.	.
COc1ccc(OCc2nc(N)nc(Nc3ccccc3)n2)cc1	-	-	-	-	-	-	.	.	.	.
Cc1ccc(C(=O)/C=C2\NCC(C)NC2=O)cc1 (configuration not stated)	-	-	-	-	-	-	.	.	.	.
CCOc1ccc(N(C)S(=O)(=O)c2ccc(C)c(C(=O)OCC(=O)c3c[nH]c4ccccc34)c2)cc1	-	-	-	-	-	-	.	.	.	.
NC(=O)c1cc(NC(=O)CCCc2nc3ccccc3s2)cc(C(N)=O)c1	-	-	-	-	-	-	.	.	.	.
Cn1c(CCc2ccc(N)cc2)nc2ccccc21	-	-	-	15	-	6.1	9.5	5.0	14	-
Cc1ccc(/C=N/Nc2ccc3ccccc3n2)o1	-	1.1	-	22	8.8	11	5.8	-	11	-	LXRb hcDAF ctr=-;hcDAF12 conf=10
Cc1ccc2nc(N)nnc2c1	-	-	.	-	-	-	.	.	.	.
CC(=O)c1cccc(-c2ccnc3c2CC(C(=O)NCc2ccc(F)c(F)c2)O3)c1 (configuration not stated)	.	-	.	-	-	-	.	.	.	.
CCCC(=O)Nc1cccc(-c2nc3ccccc3o2)c1	-	-	-	-	-	-	.	.	.	.
COc1ccc(-c2csc(C(C)(O)c3cccnc3)n2)cc1 (configuration not stated)	.	-	.	-	-	-	.	.	.	.
CS(=O)(=O)Nc1cccc(C2=NN(S(C)(=O)=O)C(c3ccc4c(c3)OCO4)C2)c1 (configuration not stated)	-	-	-	-	-	-	.	.	.	.
Cc1nc2cc(NC(=O)Nc3ccccc3Cl)ccc2n1C	-	-	-	15	7.1	12	19	8.4	20	-	LXRb hcDAF ctr=-;hcDAF12 conf=7.8
O=C(NCCCc1ccccc1)Nc1cccc(Cl)c1	-	-	-	-	-	-	.	.	.	.
O=C(CCCc1ccccc1)N1CCc2ccccc21	-	2.0	-	16	7.8	6.2	17	6.7	18	-	LXRb hcDAF ctr=-;hcDAF12 conf=10

Source: PubChem BioAssay (The Scripps Research Institute Molecular Screening Center)
